High-throughput results as filed in PubChem.
Sampled rows, rich in hits. Any-hit rate of the full collection: about 2.8%.
KKLEB tox = CF airway cell cytotoxicity counter-screen; activity change (cytotoxicity), % at 5 µM; KKLEB CF airway cells viability, ATPlite luminescence, overnight; stronger effect = lower value; cells stimulated with P. aeruginosa culture filtrate; 360,000 tested, 0.36% active; AID 602141;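 active means corrected activity change at or below -50% at 5 µM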
CF NFkB inh = cystic fibrosis NF-kB activation inhibition | inhibition, % at 5 µM | KKLEB NF-kB-GFP reporter, PAF-induced, GFP fluorescence overnight | 360,000 tested, 0.86% active | AID 588850;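 active means at least 50% inhibition at 5 µM, scaled per plate between neutral and stimulator controls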;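 further: PAF is a Pseudomonas aeruginosa culture filtrate used as stimulus; plate controls were PAF-stimulated DMSO wells for no effect and unstimulated DMSO wells for full effect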
Peg3 promoter = Peg3 promoter activity inhibition | HeLa PEG-Prom luciferase reporter, luminescence, overnight | inhibition, % at 20 µM | 360,000 tested, 1.7% active;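 active means inhibition of at least 50% at 20 µM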
TRPM1 prom inh = inhibitors of MITF-driven TRPM1 promoter in melanoma cells; SK-MEL-5 TRPM1 promoter luciferase, 24 h; inhibition, % at 12.5 µM; 330,000 tested, 0.83% active; AID 488899;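 active means mean inhibition across replicates of 60% or more, whatever share of single replicates reaches that level; inconclusive means some that reach 60%, reason not given; inactive means mean inhibition across replicates below 60%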
Shn3 inh set2 = reduces Shn3 3'UTR luciferase signal in osteoblasts; Clone20 osteoblast Shn3 3'UTR firefly luciferase, 24 h; inhibition, % at 12.5 µM; 360,000 tested, 0.52% active;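 active means mean inhibition of at least 75% with every replicate also reaching 75%; inconclusive means mean inhibition at least 75% but some replicate below; inactive means mean inhibition below 75%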;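 further: 0% = median of neutral control wells and 100% = pilot-screen positive control compound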
HIF-2a inh = blocks HIF-2a reporter activity; 786-0 RCC cells HIF-2a reporter, luciferase luminescence, overnight; 360,000 tested, 0.72% active; inhibition, % at 18.8 µM;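 active means inhibition of the luminescence signal of 40% or more relative to plate controls, in a single-dose primary screen at 18.75 µM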
Mdm2 MdmX conf = Mdm2/MdmX (human) interaction inhibition, confirmed; shares compounds with HIF-2a inh; SaOS-2 split-luciferase Mdm2/MdmX complementation, luminescence; inhibition, % at 8 µM; 740 tested, 99% active; AID 504601;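 active means mean inhibition of the luminescence signal across two replicates at or above 26 percent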
Target sequence (O15151 whole entry, looked up): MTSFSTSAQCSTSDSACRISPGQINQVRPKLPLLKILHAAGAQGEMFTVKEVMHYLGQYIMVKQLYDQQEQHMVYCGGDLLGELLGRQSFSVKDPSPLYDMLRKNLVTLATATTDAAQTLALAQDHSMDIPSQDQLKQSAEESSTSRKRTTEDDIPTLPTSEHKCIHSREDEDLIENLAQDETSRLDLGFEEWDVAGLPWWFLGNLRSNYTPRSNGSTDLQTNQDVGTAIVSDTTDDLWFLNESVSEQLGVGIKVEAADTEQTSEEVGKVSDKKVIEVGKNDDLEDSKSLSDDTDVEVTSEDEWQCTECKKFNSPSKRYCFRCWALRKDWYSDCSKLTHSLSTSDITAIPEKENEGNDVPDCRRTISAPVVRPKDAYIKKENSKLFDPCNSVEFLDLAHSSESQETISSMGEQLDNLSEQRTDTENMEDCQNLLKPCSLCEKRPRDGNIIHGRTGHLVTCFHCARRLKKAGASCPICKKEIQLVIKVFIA
Target sequence (Q00987 whole entry, looked up): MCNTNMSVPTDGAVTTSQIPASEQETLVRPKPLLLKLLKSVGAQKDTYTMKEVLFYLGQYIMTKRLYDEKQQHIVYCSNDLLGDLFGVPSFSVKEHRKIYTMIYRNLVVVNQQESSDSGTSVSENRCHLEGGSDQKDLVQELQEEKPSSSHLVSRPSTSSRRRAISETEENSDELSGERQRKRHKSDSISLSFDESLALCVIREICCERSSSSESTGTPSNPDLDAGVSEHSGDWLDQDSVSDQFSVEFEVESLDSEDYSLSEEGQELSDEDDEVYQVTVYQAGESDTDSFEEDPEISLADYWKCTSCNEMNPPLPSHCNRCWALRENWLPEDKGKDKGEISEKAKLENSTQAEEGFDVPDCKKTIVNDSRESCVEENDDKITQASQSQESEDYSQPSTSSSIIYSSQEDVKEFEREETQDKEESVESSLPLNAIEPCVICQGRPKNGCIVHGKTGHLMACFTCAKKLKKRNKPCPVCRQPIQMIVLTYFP
HIF-2a conf = HIF-2a inhibition, single concentration confirmation; shares compounds with HIF-2a inh; 786-0 RCC cells, HIF-2a luciferase reporter luminescence, overnight; inhibition, % at 18.8 µM; 1,800 tested, 56% active;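 active means mean inhibition across four replicates of at least 40 percent at the single tested concentration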
HIF-1a counter = inhibits HIF-1a reporter, a counter-screen for HIF-2a inhibitors; shares compounds with HIF-2a inh; MiaPaCa-2 HIF-1a luciferase reporter, desferoxamine, overnight; inhibition, % at 18.8 µM; 1,800 tested, 72% active; AID 651589;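 active means mean inhibition of the reporter signal across four replicates at the single tested dose of 50% or more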
Active calls of the source: *; ? = inconclusive; / = not tested or not shown.

SMILES	KKLEB tox	CF NFkB inh	Peg3 promoter	TRPM1 prom inh	Shn3 inh set2	HIF-2a inh	HIF-2a conf	HIF-1a counter	others
Cn1c(-c2ccccc2)cc2ccccc21	-7	-3	-9	-26	-1	7	/	/
CNC[C@H](CC1CCCCC1)NC[C@H](CO)NCCc1cccc(C(F)(F)F)c1	-19	31	101*	57	1	2	/	/	Mdm2 MdmX conf=103*
Cc1ccc(C2(c3ccc(C)cc3)CC2C(=O)Nc2ccc([N+](=O)[O-])cc2O)cc1 (stereo not drawn)	-85*	84*	53*	74*	78	-18	/	/	Mdm2 MdmX conf=95*
Cc1cnn(C(=O)c2cc(-c3ccccn3)nc3ccc(Cl)cc23)c1	3	-1	4	22	-11	11	/	/
Cc1cc(-n2c(C)cc(C(=O)CN3C(=O)C(=O)N(C)C3=O)c2C)no1	4	-9	-9	2	13	7	/	/
CCSC1(SCC)N=C(N)C2(C#N)C(c3ccc(F)cc3)C12C#N (stereo not drawn)	0	42	107*	82*	31	49*	59*	93*
Cc1ccc(S(=O)(=O)N2CCCCC2)cc1NC(=O)Cn1ncc(Cl)c(Cl)c1=O	-89*	104*	109*	101*	100*	94*	99*	104*	Mdm2 MdmX conf=103*
CC1C/C(=C/c2ccncc2)C(=O)/C(=C/c2ccncc2)C1 (stereo not drawn)	-55*	82*	104*	106*	80	94*	/	/	Mdm2 MdmX conf=100*
CC(C)(c1ccccc1)c1ccc(OCCN2CCOCC2)cc1	-8	-4	1	4	7	4	/	/
CCOC(=O)c1sc(NC(=O)c2cc(-c3ccccc3)nc3ccccc23)c(C#N)c1C	-28	38	29	23	78	3	/	/	Mdm2 MdmX conf=98*
Cc1ccc(C(=O)O)cc1N1C(=O)c2cccc3c([N+](=O)[O-])ccc(c23)C1=O	20	-27	2	0	4	7	/	/
Cc1ccc(NC(=S)NNc2ncc(C(F)(F)F)cc2Cl)cc1	6	2	26	30	35	69*	82*	41
O=C(NC(NC(=S)Nc1ccccc1)C(Cl)(Cl)Cl)c1cccc(Cl)c1 (stereo not drawn)	-9	19	15	7	51	47*	39	102*
Nc1nc(N)c2c(ccc3c2ccn3Cc2cccc([N+](=O)[O-])c2)n1	-42	17	100*	/	76	89*	12	105*
O=C(CCl)N(C1CCCC1)C1CCS(=O)(=O)C1 (stereo not drawn)	-6	1	42	31	2	-2	/	/	Mdm2 MdmX conf=102*
COc1cc(OC)cc(C(=O)Nc2ccc(N3CCN(C(=O)c4cccs4)CC3)cc2)c1	-16	-8	13	10	4	0	/	/
CC[C@@]1(C(=O)OC)N[C@H](CN(C)S(=O)(=O)c2ccc(C(F)(F)F)cc2)[C@@H]2C(=O)N(C)C(=O)[C@@H]21	18	-30	-5	4	1	-3	/	/
COc1ccccc1-c1cn(S(=O)(=O)c2ccc(F)cc2)nc1N	11	-8	25	18	36	7	/	/
O=C(COC(=O)CCCOc1ccc(Cl)cc1Cl)NCc1ccccc1	5	-23	-3	-10	17	64*	63*	54*
O=C(O)c1ccc(C=C(c2nc3ccccc3s2)c2nc3ccccc3s2)cc1	-15	30	19	13	-1	50*	52*	92*
Cn1c(=S)n(C)c2ccccc21	-8	6	0	2	-9	55*	-13	-12
Cc1c(C(=O)Nc2cccc([N+](=O)[O-])c2)cnn1-c1ccccc1	10	-20	-322	-63	-147	-358	/	/
Cc1ccc2c(c1)CCCN2CC(=O)N(C)c1c(N)n(Cc2ccccc2)c(=O)[nH]c1=O	8	-10	5	18	-7	11	/	/
CCN(CC)S(=O)(=O)c1ccc(N/N=C/c2ccc(O)cc2O)nc1	4	-1	42	50	?	2	/	/	Mdm2 MdmX conf=87*
CCCCOC(=O)C1=C(C)N(C)C(=O)NC1c1cc2c(cc1Br)OCO2 (stereo not drawn)	-7	7	9	/	14	22	/	/
SMILES	KKLEB tox	CF NFkB inh	Peg3 promoter	TRPM1 prom inh	Shn3 inh set2	HIF-2a inh	HIF-2a conf	HIF-1a counter	others
COc1cccc(CNC(=O)COC(=O)c2nc(Cl)c(Cl)c(Cl)c2Cl)c1	-16	30	90*	33	12	58*	32	9
Cn1c(=O)c2c(nc(NCc3ccc4c(c3)OCO4)n2Cc2ccccc2)n(C)c1=O	5	5	28	4	60	15	/	/
CCCOc1ccc(C(=O)C(CN2CCOCC2)c2ccccc2)cc1 (stereo not drawn)	-29	-7	94*	36	-16	63*	-8	100*
N/C(=N\OC(=O)c1cccc(F)c1)c1ccccn1	-6	-18	-14	-16	-1	5	/	/
N#CCc1ccc(NC(=O)/C=C/c2ccc([N+](=O)[O-])o2)cc1	-13	-28	106*	100*	64	65*	48*	105*
Cc1cc(NC(=O)CN2C(=O)NC(c3ccccc3)(c3ccc(C)c(C)c3)C2=O)no1 (stereo not drawn)	2	6	6	10	-9	17	/	/
CN(C)CCOCCOc1ccc(Cl)cc1C(C)(C)C	-22	11	18	-2	14	11	/	/
C=C(C(=O)c1ccccc1)C(CC(=O)c1ccccc1)c1ccccc1 (stereo not drawn)	-55*	52*	100*	48	89*	95*	57*	103*	Mdm2 MdmX conf=102*
CC(C)CN(C(=O)CN(C)C(=O)c1ccco1)c1c(N)n(CC(C)C)c(=O)[nH]c1=O	-2	8	2	-1	-1	15	/	/
CCOc1ccc(/C=C/C(=O)c2ccccc2)cc1OC	-12	0	-203	-45	-66	-145	/	/
CCc1nc2ccc(C(=O)Nc3cc(-c4ccccc4)ccc3OC)cn2c1N(C)Cc1ccc(OC)cc1	-18	29	-13	/	-7	-39	/	/
CCOC(=O)C1=C(C)NC2=C(C(=O)CC(c3cccs3)C2)C1c1cccs1 (stereo not drawn)	-6	16	20	?	8	46*	52*	63*
Cc1ccc(-c2cc(C(=O)NCCCN3CCOCC3)no2)cc1	-20	12	0	23	21	84*	82*	71*
